# Measurements: PubChem BioAssay (Tox21)
# Records with an inconclusive call do not appear. A number with no mark means an inactive call. Calls come from the whole dose curve; as a rule, active = well fitted cell-killing curve with a large enough effect in the repeat runs; inconclusive = weak or mixed curves, or effect the other way; inactive = flat fitted curve, though single readings scatter.
# Assay: qHTS assay to identify small molecule agonists of the TGF-beta/Smad signaling pathway - cell viability counter screen (AID 1346829); note: top concentration of the series differs between compounds; nearly all actives have a fitted effect of over 45% in size
# Conditions: SBE-bla HEK293T viability, CellTiter-Glo luminescence, 5 h; series mostly up to 76.8 µM; activity change, negative = cytotoxicity: at the top concentration
# From the text: National Center for Advancing Translational Sciences [NCATS]
# NIH Chemical Genomics Center [NCGC]
# U.S. Environmental Protection Agency [EPA]
# National Institutes of Environmental Health Sciences [NIEHS]
# National Toxicology Program [NTP]
# U.S. Food and Drug Administration [FDA]
# Transforming growth factor beta (TGF-beta) superfamily consists of a large number of structurally related dimeric proteins that act as hormones or local mediators in regulating a wide range of biological functions. This superfamily includes TGF-betas themselves, the bone morphogenetic proteins (BMPs) and the activins. These ligands induce oligomerization of serine/threonine receptor kinases and phosphorylate the cytoplasmic signaling molecules of Smad protein family. CellSensor SBE-bla HEK 293T cell line (Life Technologies, Carlsbad, CA), responsive to TGF-beta was used to screen Tox21 10K compound library for identification of agonists/antagonists of the Smad signaling pathway. This cell line contains a beta-lactamase reporter gene under control of the Smad binding element (SBE) stably integrated into HEK 293T cells. Also cytotoxicity of the compounds was tested in parallel by measuring the cell viability using CellTiter-Glo assay system in the same wells.
# Tox21 Assay Protocol Summary:
# SBE-bla HEK 293T cells were dispensed at 4,000/well in 6 uL of assay medium into black wall/clear-bottom 1536-well plates using a Multidrop Combi (ThermoFisher Scientific, Waltham, MA) dispenser. After the assay plates were incubated at 37 C and 5% CO2 for an overnight, 23 nL of compounds dissolved in DMSO, positive controls or DMSO only was transferred to the assay plate by a Pintool station (Kalypsys, San Diego, CA). The assay plates were incubated at 37 C and 5% CO2 for 5 hr. One uL of LiveBLAzer B/G FRET substrate (Life Technologies) was added using a Flying Reagent Dispenser (FRD, Aurora Discovery, San Diego, CA) and the plates were incubated at room temperature for 2 hr. Fluorescence intensity (405 nm excitation, 460 nm and 530 nm emissions) was measured using an Envision plate reader (PerkinElmer, Shelton, CT). For cytotoxicity read, 4 uL of CellTiter-Glo reagent (Promega Corporation, Madison, WI) was added to each well of the assay plates using FRD. After 30min incubation at room temperature, the luminescence intensity was measured using ViewLux plate reader (PerkinElmer).
# % is set by controls: 0 for no effect and ±100 for the full control effect.
row,SMILES,"activity change, negative = cytotoxicity"
1,CC(C)[C@H](N)C(=O)OCCOCn1cnc2c(=O)[nH]c(N)nc21,-4.19% [at 35.3 µM]
2,CN(C)C(=O)Nc1ccccc1,-5.83%
3,NC(CS)C(=O)O (stereo not given),2.32% [at 35.3 µM]
4,COc1cc(C(=O)N2CCOCC2)cc(OC)c1OC,5.22% [at 35.3 µM]
5,NC(=O)CCCCC1CCSS1 (stereo not given),8.55% [at 35.3 µM]
6,CCC(=O)Nc1cccc(N)c1,-3.52%
7,OC[C@H]1O[C@@H]2O[C@H]3[C@H](O)[C@@H](O)[C@@H](O[C@H]4[C@H](O)[C@@H](O)[C@@H](O[C@H]5[C@H](O)[C@@H](O)[C@@H](O[C@H]6[C@H](O)[C@@H](O)[C@@H](O[C@H]7[C@H](O)[C@@H](O)[C@@H](O[C@H]8[C@H](O)[C@@H](O)[C@@H](O[C@H]9[C@H](O)[C@@H](O)[C@@H](O[C@H]1[C@H](O)[C@H]2O)O[C@@H]9CO)O[C@@H]8CO)O[C@@H]7CO)O[C@@H]6CO)O[C@@H]5CO)O[C@@H]4CO)O[C@@H]3CO,2.36% [at 35.3 µM]
8,COc1cc(C)cc(O)c1,5.75%
9,O=C(O)Cc1cc(I)c(Oc2cc(I)c(O)c(I)c2)c(I)c1,6.46% [at 35.3 µM]
10,CC(=O)CCc1ccc(O)cc1,-10.1%
11,Cn1ccc2cc3c(cc21)CCN3C(=O)Nc1cccnc1,-1.62% [at 15.8 µM]
12,C=C(C)C(=O)NCCC[N+](C)(C)C,16.6%
13,CC/C=C\CCCCO,5.04%
14,CCn1cc(C(=O)O)c(=O)c2cc(F)c(N3CCN(C)CC3)cc21,-2.92% [at 15.8 µM]
15,CC(C=O)Cc1ccc(C(C)C)cc1 (stereo not given),-15.5%
16,OC/C=C/c1ccccc1,-3.47%
17,CCC(=O)/C=C/c1ccc(OC)cc1,2.16%
18,CC(C)=CCC/C(C)=C/C(=O)O,8.77%
19,CCOC(=O)Nc1ccc2c(c1)N(C(=O)CCN1CCOCC1)c1ccccc1S2,3.15% [at 35.3 µM]
20,CCCOc1ccccc1-c1nc2n[nH]nc2c(=O)[nH]1,-0.806% [at 35.3 µM]

row,SMILES,"activity change, negative = cytotoxicity"
1,COc1ccc2cc(C=O)ccc2c1,1.18% [at 35.3 µM]
2,CC1=CC(=O)CCC1,14.5%
3,CCCCCCCCCCCCCCCCCC(=O)OCCCCCCCCCCCCCC(C)C,-1.94%
4,O=C(O)c1ccccc1-c1ccc(C(F)(F)F)cc1,18.7% [at 35.3 µM]
5,NC(=O)c1c(Cl)cccc1Cl,3.67%
6,CCCCCCCCN(C)CCCCCCCC,5.16%
7,CNC(=O)c1c(I)c(NC(=O)CCCCC(=O)Nc2c(I)c(C(=O)O)c(I)c(C(=O)NC)c2I)c(I)c(C(=O)O)c1I,-0.807% [at 35.3 µM]
8,CCCC(C)C(=O)O (stereo not given),-7.54%
9,NC(=O)Nc1nc2ccccc2[nH]1,-1.03%
10,NS(=O)(=O)c1cc2c(cc1C(F)(F)F)NC(Cc1ccccc1)NS2(=O)=O (stereo not given),-3.44% [at 35.3 µM]
11,NC(N)=NS(=O)(=O)c1ccc(N)cc1,13.6% [at 35.3 µM]
12,OCCCCCCO,-0.997%
13,Nc1cc(C(Cl)=C(Cl)Cl)c(S(N)(=O)=O)cc1S(N)(=O)=O,-5.36% [at 35.3 µM]
14,CSc1ccc(C=O)cc1,1.6%
15,CC1(C)SC(C)(C)SC(C)(C)S1,3.93%
16,O=C(O)/C=C/c1ccc(/C=C/C(=O)O)cc1,-7.91% [at 35.3 µM]
17,CC(=O)NC(Cc1ccccc1)C(=O)O (stereo not given),6.04% [at 35.3 µM]
18,CCCOCC(C)OCC(C)O (stereo not given),5.06%
19,CC(C)(C)CC(C)(C)N,0.0008%
20,OCC(CO)(CO)COCC(CO)(CO)CO,4.43%
